Compound activity from PubChem BioAssay.
SARS PLpro yeast = SARS-CoV PLP inhibition in yeast; S. cerevisiae expressing SARS-CoV PLpro, growth rescue; Potency, µM (series often up to 32.9 µM), for inactives: top-dose activity, positive = growth rescue, usual class: activators; hit rate 0.19% among 330,000; AID 485353; calls by dose curve; also: potency is read from the fitted curve at half-maximal effect; 0% is about no effect; nearly all actives have a fitted effect of over 55% in size
Pf growth 96h = P. falciparum growth inhibition at 96 hour, primary screen for plastid delayed-death inhibitors; P. falciparum luciferase reporter growth, 96 h; Potency, µM (doses to about 28.7 µM), for the others: at the top dose activity change, negative = inhibition, most hits filed as inhibitors; hit rate 6.9% among 320,000; AID 504834; also: potency is read from the fitted curve at half-maximal effect; % is scaled to controls: 0 for no effect and ±100 for the full control effect
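Readout is luminescence from an integrated firefly luciferase in P. falciparum. Red cells, 2% hematocrit and 0.05% parasitemia final, were cultured with compound through two parasite generations (96 hours) at 37 C, 5% CO2.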
Shiga inhibitor = blocks Shiga toxin action in Vero cells; Vero cells, Shiga toxin protein synthesis inhibition reporter; inhibition, % at 38.7 µM; hit rate 9.2% among 290,000; in the data active = inhibition mostly above about 28%, no sharp cut-off; inactive = mostly below about 43%; also: 0% is about no effect
Cycloheximide cs = affects cycloheximide protein synthesis inhibition readout, counter-screen. cell reporter, cycloheximide protein synthesis inhibition counterscreen. max response, %. hit rate 12% among 300,000. AID 2314; in the data active = max response mostly above about 13%, no sharp cut-off; inactive = mostly below about 14%; also: read at 38.3 µM for the half of the compounds with a filed dose; 0% is about no effect
AMA1 RON2 block = inhibitors of Plasmodium falciparum AMA1-RON2 interaction; AlphaScreen AMA1-biotinylated RON2 peptide binding; Potency, µM (series often up to 58.2 µM), for the others: at the highest dose activity change, negative = inhibition, usual class: inhibitors; hit rate 0.2% among 360,000;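 also: potency is read from the fitted curve at half-maximal effect; 0% = vehicle wells and -100% = peptide control; nearly all actives have a fitted effect of over 45% in size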
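AMA1 (3D7) with his tag at 25 nM final met compounds first, then biotinylated RON2 peptide at 25 nM; detection used donor plus acceptor beads, 10 µg/mL apiece, read by AlphaScreen after 30 min at room temperature.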
Pf growth 48h = P. falciparum growth inhibition at 48 hours (one generation). P. falciparum luciferase growth in erythrocytes, 48 h. Potency, µM (highest dose often 28.7 µM), for inactives: at the highest dose activity change, negative = inhibition, hits mostly inhibitors. hit rate 5.9% among 310,000; also: potency is read from the fitted curve at half-maximal effect; % is scaled to controls: 0 for no effect and ±100 for the full control effect
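First compound was added to culture medium, then infected red cells at 0.1% parasitemia and 2% hematocrit (final). After incubation at 37 C under 5% CO2, luciferase detection reagent was dispensed and light output recorded.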
Active calls of the source: *; ? = inconclusive; . = no result given; + = active, no number; [ ] = dose if it differs, or a comment. This is a sample that favours compounds with a hit; in the whole collection about 19% have one here. Unless noted, calls follow the shape of the dose curve; as a rule, active = well fitted curve in the direction sought with a large enough effect; inconclusive = small, poorly fitted or top-dose-only effect, or another doubt; inactive = no such curve, though single readings can be large; an effect the other way counts as inactive or inconclusive.

SMILES | SARS PLpro yeast | Pf growth 96h | Shiga inhibitor | Cycloheximide cs | AMA1 RON2 block | Pf growth 48h
CC(NC(=O)COc1ccc(-c2nnco2)cc1)c1ccc(Cl)cc1Cl (stereo not drawn) | 6.6% | 13.1µM* | -3.2 | -3.3 | -4.4% | ?
COc1cc2c(cc1OC)CN(CC(=O)Nc1ccc(S(=O)(=O)N3CCCC3)cc1)CC2 | 2.9% | 13.1µM* | -12.5 | 5.0 | -1.9% | 0.0%
O=C(CSc1nnc(-c2c[nH]c3ccccc23)o1)NCC1CCCO1 (stereo not drawn) | 3.6% | ? | . | . | 12.3% | ?
COC(=O)c1ccc(NC(=O)CO/N=C2\CCCc3nonc32)cc1 | 1.3% | ? | -3.9 | 1.8 | -12.8% | 19.6%
COc1cccc(OC)c1C(=O)Nc1cccc(NC(=O)c2cccs2)c1 | 8.2% | ? | 2.3 | -1.3 | -0.9% | 7.1%
Cc1noc(C)c1COc1ccccc1C(=O)N1CCN(S(=O)(=O)c2ccccc2C(F)(F)F)CC1 | 5.7% | ? | . | . | -9.7% | 14.7µM*
Cc1noc(C)c1S(=O)(=O)Nc1ccc(C(=O)Nc2ccc(OC(F)(F)F)cc2)cc1 | 0.7% | ? | -5.3 | -10.6 | 19.1% | -20.2%
COc1ccc2[nH]cc(CCNC(=O)c3ccco3)c2c1 | -4.4% | 23.3% | . | . | -1.1% | 35.8%
COc1ccc(Cl)cc1NC(=O)CN(C)C(=O)c1cn2ccccc2n1 | -5.6% | 23.2% | . | . | -8.7% | 9.8%
Cc1cc(/C=C(\C#N)C(=O)OCC(=O)Nc2ccc(OC(F)F)cc2)c(C)n1CC(C)C | 3.8% | 29.1% | 32.3 | 26.2* | -11.8% | 0.5%
Cc1cc(N2CCCCC2)nc(SCc2ccc(C#N)cc2)n1 | -9.2% | . | 19.6 | -1.5 | -5.3% | 14.7µM*
O=S(=O)(c1ccccc1)n1ccc(-c2cnc(-c3ccccc3)s2)n1 | 3.0% | 75.6% | 31.4 | 10.5* | -4.1% | -0.1%
O=C(N/N=C/c1cn[nH]c1-c1ccccc1)c1ccco1 | -0.6% | -12.2% | 72.4* | 26.4* | 3.1% | -6.8%
O=S(=O)(NCc1nnc2c(C(F)(F)F)cc(Cl)cn12)c1ccccc1 | -2.2% | 6.9% | -5.3 | -3.9 | 2.7% | 15.9%
COc1ccc(CN(CCC(c2ccccc2)c2ccco2)C(=O)c2ccco2)cc1 (stereo not drawn) | 2.5% | 11.7µM* | -2.0 | -0.9 | -15.9% | 0.0%
CCCn1c(N)c(N(CCOC)C(=O)Cc2ccc(S(=O)(=O)N3CCOCC3)s2)c(=O)[nH]c1=O | 2.7% | -3.6% | . | . | 11.8% | 11.4%
CCN1C(=O)c2ccccc2S(=O)(=O)c2ccc(C(=O)NCCCN(CC(C)C)CC(C)C)cc21 | 0.1% | 24.9% | 2.1 | 4.3 | -5.3% | -27.1%[0.00184 µM]
CCc1ccc(NC(=O)C2=CC(c3cccs3)=NS(=O)(=O)N2C)cc1 | 13.0% | 29.4% | 18.2 | 1.4 | -18.8% | 48.6%
CCOC(=O)[C@H]1[C@H]2COc3ccc(OC)cc3[C@@H]2N2C(=O)CN(Cc3ccccc3)C(=O)[C@@]12C | 9.3% | ? | . | . | 6.9% | 10.4µM*
O=C(O[C@@H]1OC2COC(=O)c3cc(O)c(O)c(O)c3-c3c(cc(O)c(O)c3O)C(=O)O[C@@H]([C@H]1O)[C@@H]2O)c1cc(O)c(O)c(O)c1 | 12.6µM* | -102.1% | -11.9 | -2.3 | 2.51µM* | -10.9%
Clc1ccc(CNCCCSc2ncccn2)cc1Cl | -9.4% | ? | 0.7 | 1.7 | 7.8% | 30.8%
O=C(CSc1nnc(CNc2ccc(Cl)cc2)n1Cc1ccccc1)NCc1ccco1 | -8.7% | ? | 19.3 | 14.4* | 1.3% | -10.8%
Cc1ccc(NC(=O)COc2ccc(/C(N)=N/O)cc2)cc1C | ? | 7.1% | 84.1* | 5.0 | -7.6% | -2.5%
CCCn1c2ccccc2c2nnc(SCCN3CCOCC3)nc21 | 4.0% | 0.3% | -8.2 | -3.1 | 6.0% | ?
CCCCCCc1nnc(N)s1 | 3.0% | 41.4% | -2.7 | -1.6 | -2.7% | .
SMILES | SARS PLpro yeast | Pf growth 96h | Shiga inhibitor | Cycloheximide cs | AMA1 RON2 block | Pf growth 48h
Cc1nc2ccccc2[nH]c1=O | -0.8% | -1.3% | 16.6 | -0.1 | 13.8% | 25.4%
CCC(=O)Nc1cccc(NC(=O)c2cc3ccccc3o2)c1 | -16.8% | 35.8% | 99.6* | 45.0* | -4.8% | 63.9%
O=C(Cc1ccc(Br)cc1)Nc1ccc(S(=O)(=O)NCC2CCCO2)cc1 (stereo not drawn) | 0.4% | 71.1% | 25.8 | -3.5 | -9.2% | 4.4%
O=C(c1cc2c(c(-c3cccc(-c4ccncc4)c3)n1)[C@H](CCO)N(C(=O)c1ccc3c(c1)OCO3)C2)N1CCOCC1 | . | . | . | . | 11.3% | .
O=C(Cc1ccc(Cl)cc1)NNC(=S)NC(=O)c1cccnc1 | 1.8% | 4.15µM* | 10.4 | -2.7 | 106.6% | -65.9%
CCC(=O)Nc1ccccc1-c1nc2ccccc2[nH]c1=O | 8.1% | ? | 7.7 | 1.0 | -8.8% | 9.8%
COCCNc1oc(COc2cccc(C)c2)nc1C#N | -1.7% | -3.5% | + | 19.2* | 19.4% | 36.2%
O=C(c1ccc2nc(-c3ccccc3)c(-c3ccccc3)nc2c1)N1CCCCC1 | -10.1% | 3.4% | 5.0 | -1.8 | -8.6% | -17.4%
O=C(CSc1nccn(-c2ccc(Br)cc2)c1=O)NCc1ccccc1 | 2.4% | ? | . | . | -6.5% | 13.1µM*
